Lassa entry inh: Lassa virus entry inhibition. Lassa virus pseudotype entry inhibition, cell reporter. Potency, µM (titrated, usually from 37.9 µM), actives largely listed as inhibitors. actives 1.2% (n = 300,000). AID 540256; calls by dose curve; tested in HEK293 cells; also: nearly all actives have a fitted effect of over 50% in size
HCV inhibitor: inhibitors of hepatitis C virus infection | Huh7.5.1 HCVcc-Cre infection, luciferase reporter, 44 h | Potency, µM (doses to about 41.8 µM), usual class: inhibitors | actives 3.4% (n = 340,000); active = well fitted inhibition curve with a large enough effect; inconclusive = small, poorly fitted or top-dose-only effect, or another doubt; inactive = no such curve, though single readings can be large or run the other way
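Seed cells (1,000/well) for 4 h; treat with compound and infect with HCVcc-Cre, moi about 0.5. Incubate 44 h, then detect luciferase activity.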
MARV entry inh: blocks Marburg virus binding to or entry into cells | Marburg virus pseudotyped entry inhibition, cell reporter | Potency, µM (highest dose often 37.8 µM), usual class: inhibitors | actives 1.8% (n = 300,000) | AID 540276; calls by dose curve; tested in HEK293 cells
VACV Venus inh: inhibitors of vaccinia virus (Venus reporter); Potency, µM (series often up to 36.5 µM), hits mostly inhibitors; actives 0.46% (n = 330,000); Vaccinia virus Venus reporter expression, fluorescence; AID 720580; calls by dose curve; tested in A549 cells; also: nearly all actives have a fitted effect of over 30% in size
Vaccinia mCherry: inhibitors of vaccinia virus infection (mCherry reporter signal). AID 720579. actives 0.63% (n = 310,000). Potency, µM (highest dose often 36.5 µM), most hits filed as inhibitors. Vaccinia virus mCherry reporter infection, fluorescence; calls by dose curve; tested in A549 cells; also: nearly all actives have a fitted effect of over 35% in size
Numbers stand for hits; – = inactive; ? = inconclusive; · = no result given; [ ] = remark or other dose. This is a sample that favours compounds with a hit; in the whole collection about 4.6% have one here.

SMILES	Lassa entry inh	HCV inhibitor	MARV entry inh	VACV Venus inh	Vaccinia mCherry
CC(=O)NC(c1ccc2ccccc2c1)c1ccc2cccnc2c1O (stereo unspecified)	?	2.5µM	?	?	?
COc1ccc([C@H]2CC(=O)C=C(c3cccc4c3Oc3ccccc3S4)C2)cc1OC	·	12.6µM	·	?	?
COc1ccc2cc(C(=O)N/N=C/c3sc4ccccc4c3O)ccc2c1	?	?	?	–	–
OC1(c2ccc(OC(F)F)cc2)CSC(=Nc2cccnc2)N1C1CC1 (stereo unspecified)	?	32µM	3.5µM	?	–
Cc1cccc(N2CCN(S(=O)(=O)c3ccc4c(c3)C(C(C)C)C(=O)N4)CC2)c1C (stereo unspecified)	1.3µM	·	·	–	?
CCOC(=O)c1c(N)sc2c(OCC)c(Br)ccc12	–	10µM	?	–	–
CN1/C(=C/C(=O)c2nc(S(C)(=O)=O)ncc2Cl)C(C)(C)c2ccccc21	16µM	?	?	?	28µM
CC(=O)Nc1cc2nn(-c3ccccc3)nc2cc1Cl	?	–	–	–	–
O=C(Nc1ccccc1C(=O)Nc1ccccc1)c1ccccc1F	·	–	·	·	·
COc1ccc(CN2CCCC(c3nc(C)ncc3-c3ccc(F)cc3)C2)c(OC)c1OC (stereo unspecified)	·	·	·	–	–
Cc1cccc(N(CC(=O)N(C)Cc2ccccc2)S(=O)(=O)c2ccccc2)c1C	–	·	?	–	–
COc1ccc(CCN=C(N)C(C)c2ccccc2)cc1OC (stereo unspecified)	–	–	–	–	–
C/C(=N\Nc1nc(Cl)c(Cl)cc1Cl)c1ccc(S(=O)(=O)NCc2ccco2)cc1	?	6.3µM	?	–	?
CNC(=S)N(Cc1cccs1)Cc1cc2cc(OC)ccc2[nH]c1=O	–	–	?	–	–
Cc1c(C(=O)N2CCC(C(=O)Nc3ccc(F)cc3)CC2)sc2nc[nH]c(=O)c12	–	·	·	–	–
Cc1cc(OCC(=O)Nc2ccc(S(=O)(=O)N3CCN(C)CC3)cc2)cc(C)c1Cl	–	11µM	?	–	–
CCCCn1c(=O)[nH]c(=O)c2c1nc(-c1ccccc1F)n2Cc1ccccc1OC	11.2µM	10µM	?	–	–
O=C(Nc1cccc(C(F)(F)F)c1)NC1CCCCC1	4µM	–	–	?	·
CCNCc1cc(Br)c(OCC(=O)Nc2ccccc2)c(OC)c1	–	10µM	?	·	·
COC(=O)C1=C(C(=O)OC)[C@@H]2N(Cc3ccccc3)c3ccccc3[C@@]23CCC(=O)N(CC2CCCCC2)C3=N1	·	·	–	·	·
COc1cc(/C=C2\C=Cc3ccccc32)ccc1N(C)C	·	·	·	–	–
COc1ccc2[nH]c(=O)c3c(c2c1)OC(C)(C)C=C3	–	–	–	11µM	13µM
CC(C)CO/N=C1\C[C@@H](O)[C@@H](O)[C@@H]2[C@@H]3C(=O)N(C[C@@H]4CCCO4)C(=O)[C@@H]3CC[C@H]12	·	·	–	·	·
O=C(NCCOc1ccccc1)c1cccc2c1C(=O)c1ccc(Cl)cc1S2(=O)=O	·	10µM	·	–	–
COc1ccc(C(NC(C)=O)c2c(O)ccc3ccccc23)cc1OC (stereo unspecified)	–	–	?	–	–
SMILES	Lassa entry inh	HCV inhibitor	MARV entry inh	VACV Venus inh	Vaccinia mCherry
CCn1c(=O)cc(SCC(=O)N2CCN(c3ccccc3F)CC2)c2ccccc21	–	14µM	?	–	–
O=C(C[C@H]1C[C@H](C(=O)N2CCCCC2)[C@@]2(CCc3ccccc3)c3[nH]c4cc(-c5ccco5)ccc4c3CCN2C1=O)NCCN1CCOCC1	·	?	·	10µM	?
O=C(CN1C(=O)CCSc2ccc(S(=O)(=O)N3CCCC3)cc21)Nc1cccc(F)c1	–	·	·	–[7.34 µM]	–[7.34 µM]
CC(C)(C)c1ccc(/C=N/NC(=S)NCc2ccccc2)cc1	0.26µM	–	–	–	–
COc1ccc(Cn2ccc3nc(C)c(C(=O)N4CCN(c5ccccc5F)CC4)cc3c2=O)cc1	?	·	·	–	–
Cc1cc(NS(=O)(=O)c2ccc(NS(=O)(=O)c3ccc(CC(C)C)cc3)cc2)nc(C)n1	–	3.98µM	–	–	–
Cc1ccc2[nH]c(=O)c(CN(CCCN(C)C)C(=O)Nc3ccc(Cl)cc3)cc2c1	?	10µM	?	·	·
CC(C)(C)C(=O)N1CCN(c2ccc(NC(=O)c3ccc4c(c3)OCCO4)cc2)CC1	?	10µM	?	–	–
C/C=C/c1ccc(OCCCCN2C(=O)NC(C)(C)C2=O)c(OC)c1	18µM	?	?	–	–
COC(=O)c1ccccc1NC(=O)C1(c2cccs2)CCOCC1	–	·	·	–	–
CCNC(=O)/C(C#N)=C/c1c(N2CCCCCC2)nc2c(C)cccn2c1=O	8.91µM	?	?	?	?
CCN(CC)c1ccc(NC(=O)c2cnn(CC)c2)cc1	–	?	?	–	·
Cc1cccc(N2CCN(S(=O)(=O)c3ccc4c(c3)NC(=O)C(C)S4)CC2)c1C (stereo unspecified)	·	0.32µM	·	·	·
OC(c1ccc2c(c1)CN(Cc1cccn1-c1cccnc1)CCO2)C1CCCCC1 (stereo unspecified)	·	·	·	–	–
Cc1c(C(=O)NCC2COCCO2)cnn1-c1nccc(-c2cccs2)n1 (stereo unspecified)	·	·	·	–	–
O=c1c2cc(NC(=S)NCCN3CCCCCC3)ccc2nc2n1CCCCC2	?	?	?	–	–
CC(=O)Oc1ccc2nonc2c1OC(C)=O	·	·	·	–	–
COc1ccc(C[C@H]2CN3C(=NC[C@H]3Cc3ccccc3)N2CCNC(=O)c2ccc(C)c(Br)c2)cc1	·	–	·	14µM	?
Cc1ccc(NC(=O)C2CCN(S(=O)(=O)c3ccc4c(c3)CCCN4C(=O)C3CCC3)CC2)cc1	–	·	·	–	–
COc1ccc(CN2CCC(n3cc(C(=O)N4CCCCC4)nn3)CC2)c(OC)c1	·	·	·	–	–
N[C@@H]1C=CC=C(C(=O)O)C1	·	·	–	·	·
Oc1cc2c(cc1CN1CCc3ccccc3C1)OCO2	–	–	–	–	?
COc1cc(OC)c(CN2CCCCCCC2)cc1Br	–	–	–	–	–
CCC(=O)NCCNc1nc2cc(C)c(C)cc2cc1C#N	–	–	–	·	·
Cc1ccnc(Nc2nc(-c3c(C)nc4sccn34)cs2)c1	–	13µM	–	·	·
SMILES	Lassa entry inh	HCV inhibitor	MARV entry inh	VACV Venus inh	Vaccinia mCherry
O=C(NC1CCCC1)c1ccc2c(=O)n(Cc3ccccc3)c(SCc3cccc(F)c3)nc2c1	–	·	·	–	–
CC(=O)C1=C(C)NC(SCC(=O)c2ccc(Cl)cc2Cl)=C(C#N)C1c1ccco1 (stereo unspecified)	?	2.5µM	–	–	–
CCOCCCNC(=O)C1CCN(c2cc(C)nc3c(-c4ccc(Cl)cc4)c(C)nn23)CC1	–	·	–	–	–
COc1ccc(C(=O)NC(c2ccc(Cl)cc2)c2cc(Cl)c3cccnc3c2O)cc1 (stereo unspecified)	–	·	·	?	10µM
Cc1ccc(N2CC(NC(=O)CCc3ccccc3)CC2=O)cc1C (stereo unspecified)	–	·	·	–[7.34 µM]	–[7.34 µM]
COc1cccc(NC(=O)c2cn(C3CCCCC3)c(=O)c3c2c2ccccc2n3C)c1	–	·	–	–	–
CN(C)S(=O)(=O)c1ccc(-c2csc(N/N=C/c3ccc(O)cc3)n2)cc1	7.1µM	10µM	7.3µM	?	?
c1ccc(N(c2ccccc2)c2nc(N3CCCC3)nc(-n3ccnc3)n2)cc1	1.64µM	?	?	·	·
CCOc1cc(C(Nc2cc(C)ccn2)c2ccc3cccnc3c2O)ccc1OC (stereo unspecified)	5.6µM	·	?	–[7.34 µM]	–[7.34 µM]
